# Test results published in the OligoGym collection.
# Target: C8orf86
# Experiment: pooled miR-30 sensor sort-seq; sequence = guide strand
# Conditions: shRNA
# Note: reference of the scale not given here.
row,Sequence,sensor-assay potency score (higher = more potent)
1,ATTGCTTCTAATCAACTCCTCA,0.067
2,TTTGTCTCTCTGTTCGCTGCTC,-0.0258
3,TTTGAAGAAACCACAGATGCGA,0.17
4,TTGGCTCTTTGGAACTGCCTGT,-0.109

# Target: C9orf100
# Experiment: as above
# Conditions: shRNA
row,Sequence,sensor-assay potency score (higher = more potent)
1,TTGGTTATAGAGCTCCAAGTGG,-0.209
2,ATCTGGAGTAGCTTGGTCCAGG,-1.26
3,TTATAGAGCTCCAAGTGGCGGC,-0.479
4,TTTCTTTAGCTGCTCCTGCAGG,-0.717
5,AAATTGGTTATAGAGCTCCAAG,-1.5
6,TTGATGGTCAGGGCTGTTGGGA,-1.1
7,TATTTTTCTTTAGCTGCTCCTG,-0.997
8,TCGGTCTCTAGCAGCTCCCGGG,-1.38
9,TAAGCAGTAGCTTCTCATGAGG,-1.31
10,TTCTTGGTAGCGCCGCTCGGTC,-1.6
11,TGAAGCCGTACAAACCTCCGGA,0.131
12,TCAGACTGTGGTACCAGCGTGA,0.191

# Target: C9orf172
# Experiment: as above
# Conditions: shRNA
row,Sequence,sensor-assay potency score (higher = more potent)
1,TAGTAGGCGTCGAAGGTTGGGC,-0.683
2,TCATCAGGTCGTCCTCGTCGGC,-1.75
3,TTGTCAGTGATGGTGATCTCGG,-1.12
4,TTGGCCTCGACGAACTCGCAAA,-1.39
5,TAGGTGTAGCAGCTGTGGCAGG,-0.976
6,TAGTAGGTGTAGCAGCTGTGGC,-1.29
7,TCTCGGACAGGGACAGTGCGGC,-0.804
8,TACCTTCCGAAGTCCTCCGTGT,-0.162
9,TTGAACATGGTCTCGGTGCGCC,-0.301
10,ATGATCATGCACATGAAGGGGC,0.238
11,TATGAGTCGCTGGGCGTCGGGG,-1.22
12,TTGATGTCCTGGTACACGGTCG,-0.476

# Target: C9orf30
# Experiment: as above
# Conditions: shRNA
row,Sequence,sensor-assay potency score (higher = more potent)
1,TTAAATGAGGAAACAGGCCATT,-1.27
2,TTATTGAGAACTTCCATTTTTA,-0.9
3,TTACAGGTTACTGACCGCCAAG,-1.66
4,TTTATTGAGAACTTCCATTTTT,-0.999
5,TATACTTTTCTACTAAAGCCAG,-0.895
6,TTGTTGATGGTGTTCTTCCTCA,-0.2
7,TTATCCTGTGTTCCTCCTCTGC,-1.19
8,ATCACTTTTCTTACATTCCAGC,-1.2
9,TTTTCTTACATTCCAGCACATA,-1.58
10,AGAACTTCCATTTTTATCCTGT,-0.0866
11,TTCAGAAGACTATAACAGCTTC,-0.358
12,TATTCTGACAGCTGAACACGAG,-0.517
